The whole screen tested about 65,000 compounds, of which about 2,100 (3.2%) showed an effect of 50% or more. The median lay at about -52%. What follows is part of a selection rich in strong results, with near analogues and random picks from the rest.
System: Plasmodium falciparum
Test: Screen against P. falciparum Asexual Blood Stage (ABS), at 5uM
Assay type: functional, Dd2
Conditions: tested at 5 uM

Going from `CCN1CCC2(CCC1=O)CN(c1nccc(N)n1)CCN2C` (stereo not given) to `CCc1cc(N2CCN3CCCCC3C2)n2nccc2n1` (stereo not given), the INHIBITION rises from -4.03% to 6.52%.

First: Cc1cccc(CO[C@@H]2CC[C@H]3[C@H]2OCCN3Cc2ccoc2)n1
Second: Cc1ccc(N2CC[C@@H]3[C@@H]2CCN3Cc2ccsc2)nn1
The INHIBITION of the first is higher: -50.4% for the first, -103% for the second.

Going from `O=C(NCc1ccccn1)[C@@H]1COC[C@H]2CNC[C@H]21` to `O=C(C[C@@H]1COC[C@H]2CN(C3CCC3)C[C@@H]12)NCc1cccnc1`, the INHIBITION falls from -8.97% to -138%.

Compared with `COCCN1C[C@@H](C)[C@@]2(COCCN(C(=O)c3ccno3)C2)C1`, `COc1cnc(N2CC(N3CCOCC3)C2)nc1-c1ccnn1C` is higher in INHIBITION: -103% for the first, 75.3% for the second.

Going from `COc1ccc(-c2ccoc2)cc1CNC1CCCC1` to `Cc1cc(N2CCC(NCCOc3ccccc3)CC2)nc(C)n1`, the INHIBITION rises from 70.2% to 75.1%.

Going from `CN(Cc1cccc(F)c1)C(=O)CN1CCCC1CCc1ccccc1` (stereo not given) to `CSc1cccc(CN(C)C(=O)c2cccc(C3CCCNC3)c2)c1` (stereo not given), the INHIBITION rises from 75% to 77.5%.

First: OCCCN(CCc1cccc(F)c1)C1CC1
Second: CN(C)[C@@H]1CN(C(=O)Cc2cccc(F)c2)[C@@H]2CCCO[C@H]12
The INHIBITION of the first is lower: -63.8% for the first, 24.8% for the second.

First: Cn1c(CCN2CCN(c3ccc(O)cc3)CC2)nc2ccccc21
Second: Cc1cc(N2CCCN(CCc3ccccc3)CC2)ccn1
The INHIBITION of the first is lower: -128% for the first, 87% for the second.

First: Cc1ccc2c(n1)N(C)CCN(CCN1CCCC1)C2
Second: COc1ccc(Cl)cc1CC(=O)N1CCN(CCO)CC1
The INHIBITION of the first is higher: -5.37% for the first, -118% for the second.

First: CO[C@@H]1CC[C@H]2[C@H]1OCCN2CC1CCOCC1
Second: O=C(NCCc1ccncc1)[C@H]1CC[C@@H]2[C@@H](CCN2CC2CC2)O1
The INHIBITION of the first is lower: -21.2% for the first, -3.59% for the second.

First: c1cnc(N2C[C@H]3CN(CC4CCOC4)C[C@H]3C2)nc1 (stereo not given in full)
Second: COc1ccc(CN2C[C@@H]3OCCN(c4ncccn4)[C@@H]3C2)cc1
The INHIBITION of the first is lower: -53% for the first, -2.3% for the second.

Compared with `O=C1CO[C@@H]2CNC[C@H]2N1CC1CC1`, `O=C1C[C@H]2[C@H](CCN2Cc2ccccn2)N1CC1CC1` is higher in INHIBITION: -97.4% for the first, -90.1% for the second.

First: O[C@@H]1CCN(CC2CC2)[C@H]1Cc1ccccc1
Second: COc1ccc(CN2CC[C@@H](O)[C@@H]2Cc2ccccc2)cc1
The INHIBITION of the first is lower: 63.2% for the first, 80.7% for the second.

Compared with `CNC(=O)[C@@H]1CN(Cc2ccccc2)C[C@H]1C(=O)c1ccc(F)cc1`, `CC1CCN(CC(=O)N(Cc2ccccc2)Cc2nccs2)C1=O` (stereo not given) is higher in INHIBITION: -109% for the first, -96.3% for the second.

Going from `O=C(c1ccccc1)N1CCO[C@@H]2CNC[C@@H]21` to `O=C(c1ccccc1)N1CCOC2CNCC[C@H]21` (stereo not given in full), the INHIBITION rises from -70.7% to -28.1%.

Going from `Fc1ccccc1-c1cc(N2[C@@H]3CC[C@H]2CNC3)n2nccc2n1` to `CC(C)c1cc(N2CC[C@H](F)C2)n2nccc2n1`, the INHIBITION rises from -59% to 70.9%.

First: O=C1N(Cc2ccccn2)C[C@H]2CN(C3CCC3)CCN12
Second: O=C1CO[C@H]2CN(C3CCOCC3)C[C@H]2N1Cc1ccncc1
The INHIBITION of the first is higher: -13.7% for the first, -53.2% for the second.

First: CCOC[C@@H]1CC[C@H]2[C@H](CCN2Cc2c(C)noc2C)O1
Second: CCc1cc(N2CCC(NC3CN4CCC3CC4)CC2)nc(N(C)C)n1 (stereo not given)
The INHIBITION of the first is lower: -96.4% for the first, -25.1% for the second.

First: CN1CCCC(Cc2nccnc2Cl)CC1 (stereo not given)
Second: CN1CCCC(c2cccc(Cc3ccccc3Cl)n2)C1 (stereo not given)
The INHIBITION of the first is lower: 5.74% for the first, 70.3% for the second.

First: Cc1nc(CC(=O)N2CCN(C)CC2c2ccccc2)cs1 (stereo not given)
Second: CN1CCCC(c2cncc(C(=O)NCc3ccccc3Cl)n2)C1 (stereo not given)
The INHIBITION of the first is lower: -76.9% for the first, 72.4% for the second.

Compared with `O=C(C1CCCC1)N1C[C@@H]2CCNC[C@@H]21`, `CC(C)NC(=O)N1CCOC2(CCNCC2)C1` is higher in INHIBITION: -78.2% for the first, 16.9% for the second.

Going from `O=C1CC2(CCN(Cc3cccnc3)C2)CN1c1cncnc1` (stereo not given) to `CCCSCC(=O)N1C[C@@H]2CC[C@H]1CN(Cc1cccnc1)C2`, the INHIBITION rises from -101% to -60%.

Going from `CC(C)(C)C(=O)NCCNCc1ccc(Cl)c2cccnc12` to `CCCNC(=O)c1cn(C(C)(C)C)c2ncccc12`, the INHIBITION falls from 77.7% to -149%.

Compared with `COCCNC(=O)c1cn(C(C)(C)C)c2ncccc12`, `CCOCCCNC(=O)c1cn(C(C)(C)C)c2ncccc12` is lower in INHIBITION: -129% for the first, -151% for the second.

First: O=C(N1CCOCC1)N1CCC2(CCNC2)C1 (stereo not given)
Second: c1cc(COC[C@@]23CCC[C@@H]2CN(C2CCOCC2)C3)ccn1
The INHIBITION of the first is higher: -12.3% for the first, -24.5% for the second.

Going from `CC(C)CN1CCC2(CC1)C(=O)Nc1ccc(C(=O)N(C)C)cc12` to `CNC(=O)c1ccc2c(c1)C1(CCN(C(C)C)CC1)C(=O)N2`, the INHIBITION falls from -21.2% to -45.1%.

Going from `Cc1c(C2SCC(=O)Nc3c2c(O)nn3C2CCCCC2)cnn1C` (stereo not given) to `Cc1n[nH]c2c1C(c1ccc(Br)cc1)SCC(=O)N2` (stereo not given), the INHIBITION rises from -53.5% to -33.1%.

Compared with `COc1cccc(CN(Cc2ccco2)Cc2[nH]cnc2C)c1`, `Cc1nc[nH]c1CN(Cc1ccccc1)Cc1nccs1` is lower in INHIBITION: 86.4% for the first, 75.7% for the second.

Going from `Cc1nc[nH]c1CN1CCCC12CCN(c1ccccn1)CC2` to `Cc1ccnc(OC[C@@]23CCO[C@@H]2CCN(C2CCC2)C3)n1`, the INHIBITION rises from -15.3% to -9.15%.

First: COc1cccc(CCNCc2c(C)nn(C)c2N(C)C)c1
Second: CCCc1cc(N2CCC(NCCc3ccc(O)cc3)CC2)nc(C)n1
The INHIBITION of the first is lower: 49% for the first, 82.1% for the second.

First: CN(CC1CCN(CCO)CC1)CC(O)c1ccc(F)c(F)c1 (stereo not given)
Second: CC(NCC1CCN(CCO)CC1)c1ccc(F)c(Cl)c1 (stereo not given)
The INHIBITION of the first is lower: 76.5% for the first, 84.1% for the second.

Compared with `CC(NCC1CCN(CCO)CC1)c1ccc(Cl)cc1` (stereo not given), `CC(NCC1CCN(CCO)CC1)c1cccc(Cl)c1` (stereo not given) is lower in INHIBITION: 93.9% for the first, 84.8% for the second.

Going from `CCOCC(=O)NC(C)Cc1ccccc1Br` (stereo not given) to `CC(Cc1ccc(Cl)cc1)NC(=O)Nc1cnn(CC(N)=O)c1` (stereo not given), the INHIBITION rises from -68.7% to 22.5%.

Going from `Cc1cc(N(C)C)cc(C2CCN(S(=O)(=O)c3cccs3)C2)n1` (stereo not given) to `Cc1cccc(N2CCC(NC(C)c3cccs3)CC2)n1` (stereo not given), the INHIBITION falls from 84.1% to -22.7%.

First: Cc1cc(N2CCCC2c2cccnc2)nc(C)n1 (stereo not given)
Second: Cc1cc(N2CCC(NC(C)Cc3ccsc3)CC2)nc(C)n1 (stereo not given)
The INHIBITION of the first is lower: -10.2% for the first, 85.8% for the second.

Reference: ChEMBL document CHEMBL4513216, “Probing the Open Global Health Chemical Diversity Library for Multistage-Active Starting Points for Next-Generation Antimalarials” (ACS Infect Dis, 2020)
